Measured values published in PubChem BioAssay.
Activity calls are given as the source filed them.

Legend:
[1] = binders of probe aFSTL3 on microarray, primary screen, stem cell growth factor project, biochemical, small-molecule microarray, fluorescence 635/667 (AID 1064); conditions: higher = more signal;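 note: measures binding of the biotinylated anti-FSTL3 antibody to printed compounds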
[2] = binders from COS7 lysate, DM2A8 probe, primary screen, torsin A project, cell lysate, small-molecule microarray, fluorescence 635/667 (AID 1065); conditions: higher = more signal, COS7 lysate expressing mutant human TOR1A
[3] = binders of probe aFGF2 on microarray, primary screen, stem cell growth factor project, biochemical, small-molecule microarray, fluorescence 635/667 (AID 1067); conditions: higher = more signal;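 note: measures binding of biotinylated aFGF2 protein to printed compounds on slides; z-score merges feature fluorescence and signal-to-noise across triplicate slides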
[4] = binders of probe aFGF10 on microarray, primary screen, stem cell growth factor project, biochemical, small-molecule microarray, fluorescence 635/667 (AID 1071); conditions: higher = more signal;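 note: score merges 667 nm spot intensity and signal to noise from triplicate slides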
[5] = target: Neurogenic locus notch homolog protein 2 (Homo sapiens) (UniProt Q04721); experiment: Notch2 binders on small-molecule microarrays, primary screen, biochemical, small-molecule microarray, 635 nm fluorescence, stem cell growth factors (AID 1073); conditions: Notch2 binding, higher = more signal
[6] = target: Pro-neuregulin-1, membrane-bound isoform (Homo sapiens) (UniProt Q02297); experiment: NRG1 binders on small-molecule microarrays, primary screen, psychiatric disease protein project, biochemical, small-molecule microarray, fluorescence 635/667 (AID 1075); conditions: NRG1 binding, 635 nm fluorescence, higher = more signal;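 note: score combines 667 nm spot fluorescence with signal to noise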
[7] = tested on: Neuregulin-1 EGF-like domain; experiment: binders of neuregulin-1 EGF-like domain, primary screen, biochemical, small-molecule microarray, 635 nm fluorescence (AID 1081); conditions: small-molecule microarray binding, higher = more signal;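 note: binding of the protein to compounds printed on small-molecule microarray slides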
[8] = FRG1 promoter luciferase signal modulators, primary screen, FRG1 inhibition for FSHD, cell-based, C2C12 myotubes, firefly/Renilla luciferase, luminescence (AID 1084); conditions: higher = more signal, called active from +8 up or from −8 down
[9] = binders of probe aFST on microarray, primary screen, stem cell growth factor project, biochemical, small-molecule microarray, fluorescence 635/667 (AID 1086); conditions: higher = more signal;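 note: score merges 667 nm fluorescence with signal-to-noise of each printed compound spot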
[10] = binders of probe aHhip on microarray, primary screen, stem cell growth factor project, biochemical, small-molecule microarray, fluorescence 635/667 (AID 1087); conditions: higher = more signal;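 note: score merges spot fluorescence at 667nm with spot signal to noise ratio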

Pro-neuregulin-1, membrane-bound isoform (Homo sapiens), sequence (Q02297 whole entry, looked up, the tested form may be a part, canonical isoform): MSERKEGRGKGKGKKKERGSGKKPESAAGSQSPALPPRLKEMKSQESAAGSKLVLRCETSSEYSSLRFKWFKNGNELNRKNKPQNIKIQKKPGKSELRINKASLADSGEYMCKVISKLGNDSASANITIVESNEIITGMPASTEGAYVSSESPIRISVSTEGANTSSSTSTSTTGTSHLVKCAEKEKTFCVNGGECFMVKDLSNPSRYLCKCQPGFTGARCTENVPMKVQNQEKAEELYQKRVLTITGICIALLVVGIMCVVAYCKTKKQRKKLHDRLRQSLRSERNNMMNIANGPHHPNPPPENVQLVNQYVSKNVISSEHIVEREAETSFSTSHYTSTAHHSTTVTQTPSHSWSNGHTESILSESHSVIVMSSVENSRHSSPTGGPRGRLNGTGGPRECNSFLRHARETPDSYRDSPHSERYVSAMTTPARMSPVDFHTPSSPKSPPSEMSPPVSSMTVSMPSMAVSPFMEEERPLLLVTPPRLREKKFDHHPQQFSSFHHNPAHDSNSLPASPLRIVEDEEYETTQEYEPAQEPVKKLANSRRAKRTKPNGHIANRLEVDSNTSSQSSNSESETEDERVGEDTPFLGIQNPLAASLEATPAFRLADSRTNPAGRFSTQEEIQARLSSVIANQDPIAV
Neurogenic locus notch homolog protein 2 (Homo sapiens), sequence (Q04721 whole entry, looked up, canonical isoform): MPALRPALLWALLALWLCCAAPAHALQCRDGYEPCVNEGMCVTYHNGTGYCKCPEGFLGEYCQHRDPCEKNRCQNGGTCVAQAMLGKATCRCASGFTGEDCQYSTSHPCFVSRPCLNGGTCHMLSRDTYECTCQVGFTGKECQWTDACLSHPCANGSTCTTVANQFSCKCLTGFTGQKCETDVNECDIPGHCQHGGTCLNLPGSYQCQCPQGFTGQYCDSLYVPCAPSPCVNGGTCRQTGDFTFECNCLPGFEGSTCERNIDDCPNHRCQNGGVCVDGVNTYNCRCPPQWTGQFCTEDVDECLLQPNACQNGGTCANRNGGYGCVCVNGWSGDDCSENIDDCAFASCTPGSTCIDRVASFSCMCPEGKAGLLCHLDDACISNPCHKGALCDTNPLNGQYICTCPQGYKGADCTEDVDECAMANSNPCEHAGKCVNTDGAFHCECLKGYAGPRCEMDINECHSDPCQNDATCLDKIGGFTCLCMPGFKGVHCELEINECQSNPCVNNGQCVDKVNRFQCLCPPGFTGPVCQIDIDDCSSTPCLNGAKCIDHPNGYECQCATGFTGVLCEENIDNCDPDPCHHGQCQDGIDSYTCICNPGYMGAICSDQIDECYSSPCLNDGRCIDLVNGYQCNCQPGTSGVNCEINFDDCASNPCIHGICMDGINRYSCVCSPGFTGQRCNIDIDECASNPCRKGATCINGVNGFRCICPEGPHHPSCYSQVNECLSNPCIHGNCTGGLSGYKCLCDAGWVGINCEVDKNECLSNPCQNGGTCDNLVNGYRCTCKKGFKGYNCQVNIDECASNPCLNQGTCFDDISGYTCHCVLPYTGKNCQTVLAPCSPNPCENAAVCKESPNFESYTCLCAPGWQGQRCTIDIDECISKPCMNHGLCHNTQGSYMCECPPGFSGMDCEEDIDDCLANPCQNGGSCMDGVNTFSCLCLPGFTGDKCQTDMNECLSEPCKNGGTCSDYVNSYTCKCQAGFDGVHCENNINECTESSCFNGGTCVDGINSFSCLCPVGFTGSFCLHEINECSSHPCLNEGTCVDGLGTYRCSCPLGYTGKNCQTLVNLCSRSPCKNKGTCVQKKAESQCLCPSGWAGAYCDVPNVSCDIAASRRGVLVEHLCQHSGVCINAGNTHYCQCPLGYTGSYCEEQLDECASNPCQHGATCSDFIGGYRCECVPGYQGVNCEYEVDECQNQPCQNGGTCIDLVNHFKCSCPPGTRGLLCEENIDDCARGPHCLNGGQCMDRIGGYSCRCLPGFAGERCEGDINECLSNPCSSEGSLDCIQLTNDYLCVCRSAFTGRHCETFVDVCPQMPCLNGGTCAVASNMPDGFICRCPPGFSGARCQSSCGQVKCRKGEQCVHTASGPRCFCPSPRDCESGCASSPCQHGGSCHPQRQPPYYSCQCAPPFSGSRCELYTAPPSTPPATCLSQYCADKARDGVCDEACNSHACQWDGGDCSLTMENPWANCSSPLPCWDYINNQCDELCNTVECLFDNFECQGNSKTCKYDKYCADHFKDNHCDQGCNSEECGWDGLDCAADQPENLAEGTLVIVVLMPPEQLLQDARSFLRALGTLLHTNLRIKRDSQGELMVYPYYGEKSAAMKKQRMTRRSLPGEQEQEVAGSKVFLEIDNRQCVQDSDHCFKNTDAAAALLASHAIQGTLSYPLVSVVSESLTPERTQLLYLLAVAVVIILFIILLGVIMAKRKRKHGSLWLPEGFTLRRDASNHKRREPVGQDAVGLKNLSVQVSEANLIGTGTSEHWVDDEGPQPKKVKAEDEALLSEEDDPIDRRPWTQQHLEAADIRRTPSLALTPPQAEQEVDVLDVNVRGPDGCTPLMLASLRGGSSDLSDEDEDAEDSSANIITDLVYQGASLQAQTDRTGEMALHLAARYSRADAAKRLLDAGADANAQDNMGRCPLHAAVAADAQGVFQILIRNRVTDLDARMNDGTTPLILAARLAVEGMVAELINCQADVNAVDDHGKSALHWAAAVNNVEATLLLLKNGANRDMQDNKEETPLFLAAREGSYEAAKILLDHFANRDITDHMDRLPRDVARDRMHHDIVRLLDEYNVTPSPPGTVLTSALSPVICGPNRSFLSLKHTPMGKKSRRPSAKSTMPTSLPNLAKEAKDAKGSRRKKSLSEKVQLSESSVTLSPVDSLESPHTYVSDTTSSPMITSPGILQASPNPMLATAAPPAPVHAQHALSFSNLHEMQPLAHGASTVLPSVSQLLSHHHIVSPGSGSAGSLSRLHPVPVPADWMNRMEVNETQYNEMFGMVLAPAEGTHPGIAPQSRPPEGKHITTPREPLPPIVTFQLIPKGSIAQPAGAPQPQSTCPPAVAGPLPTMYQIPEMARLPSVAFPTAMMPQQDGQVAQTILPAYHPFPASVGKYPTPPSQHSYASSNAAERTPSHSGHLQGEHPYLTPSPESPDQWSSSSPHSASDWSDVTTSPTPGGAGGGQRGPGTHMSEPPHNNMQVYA

| Structure (SMILES) | composite z-score [1] | composite z-score [2] | composite z-score [3] | composite z-score [4] | composite z-score [5] | composite z-score [6] | composite z-score [7] | z-score [8] | composite z-score [9] | composite z-score [10] |
| --- | --- | --- | --- | --- | --- | --- | --- | --- | --- | --- |
| O=C(NCc1ccccc1)[C@@H]1c2ccccc2C(=O)N(C2Cc3ccccc3C2)[C@H]1c1ccc(CO)cc1 | 0.335 | 0.0455 | 0.0017 | 0.526 | 0.501 | 1.02 | 0.971 | -2.38 (inactive) | 0.435 | -0.181 |
| CO[C@H]1O[C@H](CO)[C@@H](OC(=O)Nc2ccccc2-c2ccccc2)[C@H](OC(=O)Nc2ccccc2-c2ccccc2)[C@@H]1OC(=O)Nc1ccccc1-c1ccccc1 | 0.0212 | 0.503 | -0.152 | 1.03 | 1.1 | 1.35 | 1.19 | 0.722 (inactive) | 0.807 | -0.189 |
| COC(=O)[C@@]1(Cc2ccc(OC)cc2)[C@H]2c3cc(C(=O)N4CCCC4)n(Cc4nc5ccccc5[nH]4)c3C[C@H]2CN1C(=O)c1ccccc1 | 1.13 | 0.572 | 0.417 | 1 | 1.82 | 2.11 | 1.14 | 4.38 (inactive) | 1.65 | -0.229 |
| CC(C)[Si](C#C[Si](C(C)C)(C(C)C)C(C)C)(O[C@H](C)c1cn(Cc2ccccc2)nn1)C(C)C | -0.169 | 0.209 | -0.106 | 0.422 | 0.795 | 0.566 | 0.938 | -1.66 (inactive) | 0.372 | -0.337 |
| COCCOC(=O)N1C(=O)[C@@]2(c3cc(C#CC4(O)CCCCCC4)ccc31)[C@H](C(=O)Nc1nc3ccccc3s1)[C@H]1C(=O)O[C@H](c3ccccc3)[C@H](c3ccccc3)N1[C@@H]2c1ccc(OCCO)cc1 | -0.568 | 0.392 | -0.083 | 0.797 | 1.07 | 0.727 | 1.15 | 4.24 (inactive) | 0.277 | 0.0749 |
| CCCC[C@@H]1C[C@H]1[C@@H](NC(=O)c1cccnc1)c1ccc(Cl)cc1 | 1.58 | -1.02 | -0.423 | -1.77 | -1.69 | -0.549 | -0.977 | 0.188 (inactive) | -0.513 | 0.216 |
| C[N+](C)(C)CCCC[C@@H]1NC(=O)[C@@H]2C[C@H](C(=O)NCCCCCN)[C@H](c3ccc(O)cc3)N2C1=O | 0.419 | 0.896 | 0.0522 | 0.628 | 1 | 1.54 | 0.636 | -1.76 (inactive) | 1.19 | 0.266 |
| [N-]=[N+]=Nc1ccccc1C[C@]1(C(=O)NCC(O)CO)N=C(c2ccc(OCCCO)cc2)O[C@H]1c1ccccc1 (stereo not given in full) | 0.451 | 0.533 | -0.0328 | 0.0717 | 0.641 | 1.93 | 0.867 | -0.666 (inactive) | 1.56 | -0.0391 |
| NC(=O)N1C(=O)C2C(C1=O)C1C=C(CCCO)C2C(C2CC2)N1Cc1cc2c(cc1Br)OCO2 (stereo not given) | 0.225 | -0.13 | -0.093 | -0.33 | -0.191 | 0.946 | 0.982 | -0.472 (inactive) | 0.0364 | -0.0994 |
| CCCCN1CC=CC23O[C@@H]4/C=C\CCCOC(=O)C4[C@H]2C(=O)N(CCCO)[C@@H]3C1=O (stereo not given in full) | 0.228 | -0.7 | -0.036 | -0.0326 | -0.913 | 0.817 | 1.46 | 0.829 (inactive) | -0.629 | -0.318 |
| COC(=O)[C@@]1(Cc2ccc(OC)cc2)[C@H]2c3cc(C(=O)N4CCCC4)n(CCSCCO)c3C[C@H]2CN1C(=O)c1ccccc1 | 0.32 | -0.399 | 0.46 | 0.651 | 1.69 | 1.86 | 1.4 | -0.15 (inactive) | 1.3 | 0.455 |
| Cc1ccc(S(=O)(=O)N2C[C@@H](C(=O)O)[C@H](Sc3ccccc3)C[C@H]2c2ccccc2)cc1 | 0.265 | 0.57 | 0.172 | 1.15 | 1.61 | 1.3 | 1.12 | -2.97 (inactive) | 1.56 | -0.34 |
| CO[C@H]1O[C@H](CO)[C@@H](OC(=O)Nc2ccccc2)[C@@H]2OC(=O)[C@@H](Cc3ccc4ccccc4c3)C/C=C/C[C@H](Cc3ccc4ccccc4c3)C(=O)O[C@@H]12 | 0.0395 | 0.821 | 0.126 | 0.908 | 0.336 | 0.915 | 0.965 | -1.62 (inactive) | 0.316 | -0.191 |
| CC(C)[Si](C#CCCCC#N)(Oc1ccccc1Br)C(C)C | -0.517 | 0.14 | -0.182 | 0.151 | 0.266 | 0.151 | 0.204 | 0.382 (inactive) | 0.155 | 0.316 |
| CCOC(=O)C1=C[C@@H](C(C)C)N(S(=O)(=O)c2ccc(C)cc2)[C@H]1c1ccccc1F | -0.487 | 0.267 | -0.0924 | 0.817 | 1.65 | 1.23 | 1.1 | -1.83 (inactive) | 0.904 | -0.305 |
| CC(C)C(=C=CC[C@H](O)c1ccc(CO)o1)CCO | 0.0959 | 1.5 | -0.141 | 0.153 | -0.57 | 1.57 | 1.16 | 0.859 (inactive) | 0.164 | -0.202 |
| Cc1c(NC(=O)/C(C#N)=C/c2cccc([N+](=O)[O-])c2)c(=O)n(-c2ccccc2)n1C | -0.365 | 0.322 | -0.112 | 0.0969 | 1.01 | 1.41 | 1.05 | 0.807 (inactive) | -0.0089 | -0.0994 |
